Assay results reported in paper PMC4336329 (PLoS ONE, 2015).
Screen size: about 310,000 compounds; about 14,000 (4.5%) showed an effect of 50% or more. Effects have a minus sign here. For the sample, strong results were picked, then their nearest neighbours and some compounds at random.

Target: human ether-à-go-go-related gene (hERG) potassium channel (human, UniProt Q12809)
Assay: primary screen, population patch clamp on CHO cells stably expressing hERG; higher = less effect of the substance
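Also: peak tail current of the secondary pulse compared with the same well before compound.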

Chain of human ether-à-go-go-related gene (hERG) potassium channel (Q12809 whole entry, looked up): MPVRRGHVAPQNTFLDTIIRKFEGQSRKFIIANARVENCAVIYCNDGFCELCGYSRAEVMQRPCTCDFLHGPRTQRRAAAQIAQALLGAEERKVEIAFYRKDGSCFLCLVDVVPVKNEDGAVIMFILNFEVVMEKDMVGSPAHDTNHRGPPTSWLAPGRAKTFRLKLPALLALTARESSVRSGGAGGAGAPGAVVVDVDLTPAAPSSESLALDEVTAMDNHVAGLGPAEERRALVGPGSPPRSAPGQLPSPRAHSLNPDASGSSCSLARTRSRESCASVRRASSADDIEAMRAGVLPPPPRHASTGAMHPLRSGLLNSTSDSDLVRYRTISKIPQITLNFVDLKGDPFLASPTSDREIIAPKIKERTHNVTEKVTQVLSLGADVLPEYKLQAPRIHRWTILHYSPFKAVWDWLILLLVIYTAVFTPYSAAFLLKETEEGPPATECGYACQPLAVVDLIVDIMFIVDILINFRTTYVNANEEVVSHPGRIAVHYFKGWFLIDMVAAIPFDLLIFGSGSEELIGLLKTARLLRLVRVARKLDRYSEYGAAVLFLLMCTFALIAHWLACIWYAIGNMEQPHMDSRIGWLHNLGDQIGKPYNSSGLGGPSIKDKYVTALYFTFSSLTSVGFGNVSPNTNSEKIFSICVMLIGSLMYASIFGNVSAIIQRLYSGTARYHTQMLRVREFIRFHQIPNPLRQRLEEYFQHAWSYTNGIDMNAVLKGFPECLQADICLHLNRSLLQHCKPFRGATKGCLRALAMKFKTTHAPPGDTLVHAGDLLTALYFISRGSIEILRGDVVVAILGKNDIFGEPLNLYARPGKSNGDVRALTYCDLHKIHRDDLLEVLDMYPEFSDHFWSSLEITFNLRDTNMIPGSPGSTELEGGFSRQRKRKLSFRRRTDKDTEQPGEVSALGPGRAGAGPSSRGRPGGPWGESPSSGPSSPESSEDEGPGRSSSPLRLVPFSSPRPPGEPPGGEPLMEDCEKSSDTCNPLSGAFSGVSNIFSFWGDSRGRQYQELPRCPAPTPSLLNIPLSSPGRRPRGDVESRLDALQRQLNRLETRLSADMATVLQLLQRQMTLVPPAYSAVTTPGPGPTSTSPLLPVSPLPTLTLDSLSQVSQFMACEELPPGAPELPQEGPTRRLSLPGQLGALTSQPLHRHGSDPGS

SMILES	hERG current change (%, negative = inhibition) at 10uM [%]
CC1=C(C/C=C(\C)CCCC(C)CCCC(C)CCCC(C)C)C(=O)c2ccccc2C1=O (centres unmarked)	25.4
Cc1ccccc1-c1nc(CN2CCC(C(=O)NCc3cccnc3)CC2)c(C)o1	-32.8
CCOC(=O)c1cccc(S(=O)(=O)N2CCCC2)c1	8.7
O=C(CN1CCN(c2ccccc2F)CC1)c1ccc(O)c(O)c1	-70.7
OC1CCN(C(=S)NCCc2ccccc2)CC1	-0.627
Cc1onc(-c2ccccc2)c1C(=O)OCC(=O)NC(C)c1ccc(Cl)cc1 (centres unmarked)	-7.03
Brc1ccccc1OCCN1CCCC1	-1.74
N#C/C(=N\Nc1ccc(Br)cc1)C(=N)N1CCOCC1	-68.9
CCN1CCN(P2(=O)C=C(c3ccccc3)OC(c3ccccc3)=C2)CC1	-77.9
CC(C)Cn1c(N)c(C(=O)COC(=O)c2c(O)c(Cl)cc(Cl)c2Cl)c(=O)n(C)c1=O	-79.8
COC(=O)c1ccc(N2CCN(C)CC2)c(NC(=O)c2ccc(Br)o2)c1	-55.8
Cc1ccc(C(=O)N2CCCC(c3nc4c(nnn4Cc4ccccc4)c(=O)[nH]3)C2)cc1 (centres unmarked)	-62.4
CC(C)CNC(=O)COC(=O)c1c2c(nc3ccccc13)CCC2	4.12
CN(Cc1cccc(Cl)c1Cl)CC(O)COc1ccccc1.O=C(O)C(=O)O (centres unmarked)	-12
COc1ccc(OC)c(C(O)c2coc3ccc(O)c(CN(C)C)c23)c1 (centres unmarked)	-17
Cc1ccc(-c2nnc(Cc3ccc(Cl)cc3)o2)cc1	8.63
[O-][N+]1=C(c2cccs2)CN(O)C1	8.57
CCCCN(CC)S(=O)(=O)c1ccc2c(c1)CCCN2C(C)=O	-43.3
N#Cc1ccc(Cn2cc(C(=O)c3ccco3)c3ccccc32)cc1	-76.7
CS(=O)(=O)O.Cc1ccc(N(CC2=NCCN2)c2cccc(O)c2)cc1	-51.2
COc1ccc(CCN=C(N)NS(=O)(=O)c2cc(F)ccc2F)cc1	-17.2
COC(=O)Cc1ccc(NC(=O)c2ccc3c(c2)C(=O)N(Cc2ccco2)C3=O)cc1	-2.43
COc1ccccc1C(=O)Nc1ccnn1C1CCN(C/C=C/c2ccccc2)CC1	-78.9

SMILES	hERG current change (%, negative = inhibition) at 10uM [%]
Oc1ccc(-c2csc(-c3c[nH]c4ccccc34)n2)c(O)c1	5.01
Cc1[nH]c2ccccc2c1/C=N/NC(=O)CNC(=O)c1ccccc1	-9.38
COc1ccccc1N1CCN(C(=O)COc2ccc(Cl)cc2)CC1	-68.5
Cc1c(C(=O)NCCN2CCOCC2)oc2ccc(Br)cc12	-15
CC1CCCC(NC(=O)CCNC(=O)c2ccc(Br)cc2)C1C (centres unmarked)	-0.231
CCOC(=O)c1ccc(COC(=O)CCc2nc(-c3ccccc3)c(-c3ccccc3)o2)cc1	1.13
CC1CCCCC1NC(=O)c1ccc(S(=O)(=O)NCc2ccco2)cc1 (centres unmarked)	7.19
CCCCCCCOC(=O)c1nc(Cl)c(Cl)c(N)c1Cl	-4.56
CN(c1ccc(C(=O)N2CCOCC2)cc1[N+](=O)[O-])C1CCCCC1	-23.1
COc1ccc(-c2cc3nc(C)c(CCC(=O)NCc4ccco4)c(C)n3n2)c(OC)c1	-12.9
Cn1c(SCCOc2ccc(Cl)cc2)nnc1-c1ccncc1	-56.3
CC(C)CCn1c(=O)c2ccccc2n2c(CN3CCCC3)nnc12	-2.3
Cc1ccccc1C(=O)c1cccn1CC(=O)NCc1ccccc1	21.7
O=C(Cc1ccc([N+](=O)[O-])cc1)N/N=C/c1ccco1	-15.3
C=CCn1c(NCc2ccccc2OC)nc2ccccc21	-18.9
COCCCNc1cc(C)nc2ccccc12.Cl	-40.3
O=C(Nc1nc2ccccc2[nH]1)c1cccc(S(=O)(=O)N2CCOCC2)c1	-8.91
CC1(C)CC(=O)C(N=Nc2ccc(OC(F)F)cc2)=C(O)C1	-57.6
OC(COC(c1ccccc1)c1ccccc1)CN1CCOCC1 (centres unmarked)	-5.77
Cc1sc2nnn(CC(=O)N3CCN(C(=O)c4ccco4)CC3)c(=O)c2c1C	-32.4
CN(Cc1nccs1)C(=O)c1ccc(OC2CCN(Cc3ccccn3)CC2)cc1	-11.5
CC1CCCC(NC(=O)CCC(=O)c2ccc(F)cc2)C1C (centres unmarked)	8.27
CCC1(c2ccc(F)cc2)NC(=O)N(CC(=O)N2CC(=O)Nc3ccccc32)C1=O (centres unmarked)	-5.52

SMILES	hERG current change (%, negative = inhibition) at 10uM [%]
COc1cc(/C=N/Nc2ccc(Cl)c(C(=O)O)c2)ccc1OCC(=O)N1C(C)CCCC1C (centres unmarked)	16.5
C/C=C/c1ccc(OCCCCNCc2ccco2)c(OC)c1.O=C(O)C(=O)O	-72.9
Cc1ccc2c(c1)N(CC(=O)NCc1cccs1)C(=O)CO2	5.4
CCc1ccc(CNC(=O)C2CCC(=O)N(CCc3ccc(Cl)cc3)C2)nc1 (centres unmarked)	-67
Cc1ccc(OCC(O)Cn2c(=N)n(CCN3CCOCC3)c3ccccc32)cc1.Cl (centres unmarked)	-43.6
Cc1cc(Cl)ccc1C(=O)C1CCCN(C(=O)c2cc(C(C)C)no2)C1 (centres unmarked)	-22.7
CC(=O)Nc1ccc(CN2CCN(c3cccc(C(F)(F)F)c3)CC2)cc1	-38
O=C1Nc2cc(C(=O)N3CCC(N4CCCCC4)CC3)ccc2S/C1=C\c1ccccc1	-58.3
CC(NCCOc1ccccc1F)C(=O)Nc1ccc(S(N)(=O)=O)cc1 (centres unmarked)	13.4
COc1ccc([C@H]2CC(=O)C=C(/C=C/c3ccc(Cl)cc3)C2)cc1	12.8
CSc1ccc(/C=N/NC(=O)CN2CCN(Cc3ccccc3Cl)CC2)cc1	-37.5
O=C(NCCN1CCOCC1)C1CCC(=O)N1Cc1ccc(F)cc1 (centres unmarked)	1.05
CC(C)Oc1ccccc1OCCN(C)C.O=C(O)C(=O)O	6.22
O=C(NC1CCCCC1)C(c1ccccc1F)N(Cc1ccco1)C(=O)c1ccccn1 (centres unmarked)	-4.03
COc1ccc(CN2CCC(C(=O)N3CCCC(C)C3)CC2)cc1OC.O=C(O)C(=O)O (centres unmarked)	-19.2
Cc1cc(Cn2nc(-c3ccccc3)cc2C(=O)NCC2CC2)on1	9.32
COc1ccc([N+](=O)[O-])cc1NC(=O)C(C)Sc1nc(C)c(C)c(C)n1 (centres unmarked)	-44.4
COc1cc(OC)c(OC)cc1CNCCc1ccc2c(c1)OCO2.O=C(O)C(=O)O	-8.77
O=C(CCN1CCN(c2ccc(F)cc2)CC1)Nc1ccc(F)cc1	-56.8
COc1ccc(Nc2ncnc3ccc([N+](=O)[O-])cc23)c(OC)c1	-0.867
CCOC(=O)[C@H]1[C@H]2COc3ccc(C)cc3[C@@H]2N2C(=O)CN(CC3CCCO3)C(=O)[C@@]12C (some centres unmarked)	7.72
Br.CC(C)(C)C(=O)Cn1c(NCCCO)nc2ccccc21	-7.81
CCC(C)N(C(=O)Cn1nnc2ccccc21)C(C(=O)Nc1ccc(F)cc1)c1cccc(OC)c1 (centres unmarked)	-18.8

SMILES	hERG current change (%, negative = inhibition) at 10uM [%]
O=C(NCC(c1cccnc1)N1CCN(c2ccccc2)CC1)Oc1ccccc1 (centres unmarked)	-19.2
CCOC(=O)c1ccc2c(c1)n(CC)c(C)[n+]2CC.[I-]	23.7
CC(C)CC1Nc2ccc(C(=O)NCCCN3CCCCC3C)cc2NC1=O (centres unmarked)	3.4
Cc1nn(C)c(C)c1S(=O)(=O)NC1CCCC1	-12
CCOc1ccc(N(CC(=O)Nc2ccccc2C(=O)NC(C)CC)S(C)(=O)=O)cc1 (centres unmarked)	-13.3
COC(=O)C(C#N)c1nc2ccccc2nc1N1CCN(Cc2ccc3c(c2)OCO3)CC1 (centres unmarked)	-2.48
CC1CCN(CCCCOc2ccc(C(C)(C)C)cc2)CC1.O=C(O)C(=O)O	-59.6
COc1ccc(CCNC(=O)c2sc3cc(C)ccc3c2Cl)cc1	3.77
CC1CN(C(=O)/C(C#N)=C2\N=C(NC(=O)c3ccc(F)cc3)c3ccccc32)CC(C)O1 (centres unmarked)	14.1
COc1ccc(C(=O)N2CCC(C(=O)Nc3ccc(C)cc3)CC2)cc1	-75.9
C=CCc1cccc(CNc2ccc(S(=O)(=O)Nc3nccnc3OC)cc2)c1O	-9.98
O=C(CSc1nc2ccccc2nc1SCC(=O)N1CCOCC1)N1CCOCC1	-5.85
Cn1cc(CNCc2ccc(-n3cccn3)cc2)c(-c2ccccc2F)n1	-62.2
COc1ccc(C2=NOC(Cn3nc(C(=O)O)cc3-c3ccccc3)C2)cc1 (centres unmarked)	-10.3
CCn1c(SCC(=O)Nc2cccc(OC)c2)nc2ccccc2c1=O	-47.1
COC(=O)c1cccc(NC(=O)CCNC(=O)c2ccco2)c1	18.8
CC(=O)Nc1ccc(/C=N/NC(=O)CCN2CCN(c3ccccc3)CC2)cc1	-2.3
CN1CCN(c2ccc([N+](=O)[O-])cc2C(=O)Nc2ccccc2)CC1	-71.1
O=C(Nc1cccc(-c2cccc(F)c2)c1)C1CCN(C2CCOCC2)CC1	-75
O=C(CSc1nc2ccccc2o1)NC(=O)NCc1ccccc1	8.99
COCCN(C(C)=O)c1nnc(-c2cnccn2)s1	6.11
CCOC(=O)N1CCC(NC(=O)CCC(=O)N2CCOc3ccccc32)CC1	8.3
COc1ccc(C2(C(=O)Nc3ccccc3)CCOCC2)cc1	-14.2
